Source: PubChem BioAssay
Pol kappa inh-1 – blocks human DNA polymerase kappa activity; Q9UBT6; purified Pol kappa, fluorescent DNA synthesis assay, 10 min; Potency, µM (doses to about 107 µM), for inactives: at the highest dose activity, negative = inhibition, actives largely listed as inhibitors; hit rate 0.53% among 400,000; AID 588579; further: potency means the concentration at half of the fitted maximal effect; on the % scale 0 is the no-effect control and ±100 the full control effect
Target sequence (Q9UBT6 whole entry, looked up): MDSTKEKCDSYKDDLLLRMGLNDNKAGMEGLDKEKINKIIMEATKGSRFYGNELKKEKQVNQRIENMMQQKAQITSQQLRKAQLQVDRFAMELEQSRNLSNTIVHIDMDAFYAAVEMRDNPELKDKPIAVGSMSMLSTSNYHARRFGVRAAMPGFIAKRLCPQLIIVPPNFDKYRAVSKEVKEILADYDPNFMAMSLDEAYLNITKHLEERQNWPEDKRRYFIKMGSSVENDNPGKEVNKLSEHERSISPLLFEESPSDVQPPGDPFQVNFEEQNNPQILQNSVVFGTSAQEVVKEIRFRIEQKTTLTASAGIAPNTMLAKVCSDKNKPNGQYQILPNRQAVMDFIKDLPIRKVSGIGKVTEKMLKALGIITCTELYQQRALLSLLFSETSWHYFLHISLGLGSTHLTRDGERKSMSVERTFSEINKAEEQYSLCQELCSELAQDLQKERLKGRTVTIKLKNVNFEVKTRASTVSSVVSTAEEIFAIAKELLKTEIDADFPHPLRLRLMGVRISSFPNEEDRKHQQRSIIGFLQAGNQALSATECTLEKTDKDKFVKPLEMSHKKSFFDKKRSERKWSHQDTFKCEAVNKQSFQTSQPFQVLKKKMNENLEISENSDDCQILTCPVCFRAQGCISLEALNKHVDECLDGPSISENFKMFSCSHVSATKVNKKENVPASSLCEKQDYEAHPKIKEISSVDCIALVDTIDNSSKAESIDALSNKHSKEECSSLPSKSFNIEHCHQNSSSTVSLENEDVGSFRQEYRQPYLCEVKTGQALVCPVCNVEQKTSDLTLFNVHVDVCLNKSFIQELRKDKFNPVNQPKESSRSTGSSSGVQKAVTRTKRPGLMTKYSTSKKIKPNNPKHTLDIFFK
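10 nM Pol kappa preincubated 15 min at room temperature with compounds, then reaction started with substrate at 50 nM final. Fluorescence read kinetically at 0 and 10 min; buffer-only wells served as negative control.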
FEN1 inh – inhibitors of human flap endonuclease 1; AID 588795; Recombinant FEN1 flap cleavage, fluorescence, 15 min; hit rate 0.35% among 390,000; Potency, µM (highest dose often 114 µM), for inactives: at the top dose activity change, negative = inhibition, most hits filed as inhibitors; P39748; further: potency means the concentration at half of the fitted maximal effect; on the % scale 0 is the no-effect control and ±100 the full control effect; nearly all actives have a fitted effect of over 65% in size
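FEN1 at 10 nM preincubated with compounds 15 min at room temperature, then flap DNA substrate added at 50 nM final. Signal read at 0 and 15 min; concentration-response fitted with four-parameter Hill equation.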
TDP1 inh – inhibitors of human tyrosyl-DNA phosphodiesterase TDP1. Q9NUW8. recombinant TDP1, AlphaScreen DNA substrate cleavage. Potency, µM (series often up to 130 µM), without a hit: at the highest dose activity change, negative = inhibition, hits mostly inhibitors. hit rate 0.28% among 350,000. AID 485290; further: potency means the concentration at half of the fitted maximal effect; on the % scale 0 is the no-effect control and ±100 the full control effect; nearly all actives have a fitted effect of over 40% in size
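Compounds were preincubated with Tdp1 (1 nM final) for 15 min at room temperature before substrate (15 nM final) started a 5 min reaction; beads (10 ug/ml final) were then added for 10 min before AlphaScreen detection.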
POLB inh – DNA polymerase beta (human) inhibition; Potency, µM (titrated, usually from 114 µM), inactives show at the top dose activity change, negative = inhibition, actives largely listed as inhibitors; P06746; Pol beta primer extension/strand displacement, fluorescence kinetic; hit rate 1.3% among 340,000; further: potency means the concentration at half of the fitted maximal effect; on the % scale 0 is the no-effect control and ±100 the full control effect
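Human Pol beta at 10 nM; strand-displacement substrate 50 nM final. Compound exposure 15 min at room temperature before start, reaction 10 min at room temperature.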
POLI inh – blocks human DNA polymerase iota activity; Potency, µM (titrated, usually from 115 µM), for inactives: at the highest dose activity, negative = inhibition, most hits filed as inhibitors; AID 588590; Pol iota fluorescent replication assay, 10 min; hit rate 1% among 390,000; Q9UNA4; further: potency means the concentration at half of the fitted maximal effect
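Fluorescent replication assay read twice, at 0 min and 10 min after adding 50 nM (final) substrate. Enzyme (10 nM) and compounds were first incubated 15 min at room temperature; enzyme-free buffer wells were negative controls.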
Pol eta inh-1 – DNA polymerase eta (human) inhibition. Q9Y253. recombinant Pol eta, fluorescent DNA replication assay. Potency, µM (titrated, usually from 114 µM), for the others: at the highest dose activity change, negative = inhibition, actives largely listed as inhibitors. hit rate 1.2% among 390,000. AID 588591; further: potency means the concentration at half of the fitted maximal effect; on the % scale 0 is the no-effect control and ±100 the full control effect
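Fluorescent replication assay: 50 nM final substrate added after a 15 min room-temperature compound preincubation with 10 nM enzyme. Signal taken at 0 min and again at 10 min.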
GALK inh confirm – confirmation of human galactokinase (GALK) inhibitors | shares compounds with Pol eta inh-1 | purified GALK, Kinase-Glo ATP depletion luminescence | Potency, µM (highest dose often 115 µM), for inactives: at the highest dose activity, negative = inhibition, actives largely listed as inhibitors | hit rate 70% among 150
GALK redox cs – redox cycling activity in phenol red-HRP assay; Phenol red-HRP H2O2 redox cycling, absorbance 600 nm; hit rate 40% among 150; Potency, µM (titrated, usually from 115 µM), inactives show at the top dose activity change, negative = H2O2 signal, hits mostly inhibitors; shares compounds with Pol eta inh-1
HEK293 viability – counter-screen for GALK inhibitors: HEK293 cell cytotoxicity; hit rate 10% among 170; shares compounds with Pol eta inh-1; HEK-293 viability, ATP luminescence (CellTiter-Glo), 24/48 h; Potency, µM (series often up to 46.1 µM), without a hit: top-dose activity change, negative = cytotoxicity, usual class: inhibitors; further: potency means the concentration at half of the fitted maximal effect; on the % scale 0 is the no-effect control and ±100 the full control effect
Pol kappa inh-2 – Pol kappa (human) inhibition, cherry-pick confirmation | shares compounds with Pol eta inh-1 | Potency, µM, actives largely listed as inhibitors | AID 720501 | purified Pol-kappa, fluorescent strand-displacement substrate | hit rate 76% among 920; further: potency means the concentration at half of the fitted maximal effect
Pol eta inh-2 – Pol eta (human) inhibition, cherry-pick confirmation | shares compounds with Pol eta inh-1 | Pol eta primer extension, TAMRA/BHQ fluorescence, 10 min | Potency, µM, usual class: inhibitors | hit rate 64% among 2,600 | AID 720502; further: potency means the concentration at half of the fitted maximal effect
An asterisk follows results filed as active; [ ] = remark or other dose. Hits are enriched below; roughly 2.4% of the tested compounds scored in any of these assays. The call rests on the fitted dose curve; in most records, active means well fitted curve in the direction sought with a large enough effect; inconclusive means small, poorly fitted or top-dose-only effect, or another doubt; inactive means no such curve, though single readings can be large; an effect the other way counts as inactive or inconclusive.

How did Cc1nc(Nc2ccc(C(=O)O)cc2)nc(Nc2ccc(C(=O)O)cc2)c1[N+](=O)[O-] do in these assays?
Pol kappa inh-1: inconclusive; FEN1 inh: inconclusive; POLB inh: -1.1%; POLI inh: 44.7µM*; Pol eta inh-1: 35.5µM*; Pol eta inh-2: 37.9*

How did O=C(O)c1ccc2c(=O)n3cc(C(=O)c4ccccc4O)cc(Cl)c3nc2c1 do in these assays?
Pol kappa inh-1: -51.2%; FEN1 inh: 35.5µM*; POLB inh: inconclusive; POLI inh: inconclusive; Pol eta inh-1: 8.91µM*; Pol eta inh-2: 12*

What do the screens show for `O=C(O)/C=C/C(=O)Nc1ccc(C2(c3ccc(NC(=O)/C=C/C(=O)O)cc3)c3ccccc3-c3ccccc32)cc1`?
Pol kappa inh-1: -11.9%; FEN1 inh: 11.2%; POLB inh: 50.1µM*; POLI inh: inconclusive; Pol eta inh-1: 50.1µM*; Pol eta inh-2: inconclusive

What do the screens show for `COc1cc(OC)c(NC(=O)CN(C)S(=O)(=O)c2ccc3[nH]c(=O)oc3c2)cc1Cl`?
Pol kappa inh-1: inconclusive; FEN1 inh: -22.8%; TDP1 inh: 0.1%; POLB inh: inconclusive; POLI inh: -5.4%; Pol eta inh-1: 22.4µM*; Pol kappa inh-2: 42.3*; Pol eta inh-2: inconclusive

How did O=C(C[n+]1cccc2cccc(O)c21)c1ccc(Br)cc1 do in these assays?
Pol kappa inh-1: 5.6%; FEN1 inh: 17.7%; POLI inh: 23.8%

How did O=C1C2CC=C(Cl)CC2C(=O)N1CCN1CCOCC1 (stereo not given) do in these assays?
Pol kappa inh-1: -1.7%; FEN1 inh: 5.7%; TDP1 inh: 5.3%; POLB inh: 10.6%; POLI inh: 14.7%; Pol eta inh-1: inconclusive

How did O=C(Nc1nnc(S(=O)(=O)N2CCOCC2)s1)c1ccccc1 do in these assays?
Pol kappa inh-1: inconclusive; FEN1 inh: -2.2%; POLB inh: inconclusive; POLI inh: inconclusive; Pol eta inh-1: 39.8µM*; Pol kappa inh-2: 37.7*; Pol eta inh-2: inconclusive

How did O=C1C=C(N(CCO)Cc2ccccc2)c2ccccc2C1=O do in these assays?
Pol kappa inh-1: -12.8%; FEN1 inh: -18.5%; TDP1 inh: 0.0%; POLB inh: -17.2%; POLI inh: 4.47µM*; Pol eta inh-1: 20µM*; GALK inh confirm: 11.9µM*; GALK redox cs: 5.95µM*; HEK293 viability: -2.0%

Results for CC(=C(CCOP(=O)(O)O)SC(=O)c1ccccc1)N(C=O)Cc1cnc(C)nc1N ?
Pol kappa inh-1: -8.3%[60.1 µM]; TDP1 inh: 16.3%

How did Nc1nnc(CC(=O)N/N=C/c2cc([N+](=O)[O-])cc(Br)c2O)s1 do in these assays?
Pol kappa inh-1: 50.1µM*; FEN1 inh: -31.5%; TDP1 inh: 2.7%; POLB inh: inconclusive; POLI inh: inconclusive; Pol eta inh-1: inconclusive; Pol kappa inh-2: 47.4*; Pol eta inh-2: inconclusive

What do the screens show for `CCOC(=O)C1=C(O)/C(=C\c2ccc(CNC(=O)C(=O)Nc3ccccc3)o2)N=C1C`?
Pol kappa inh-1: inconclusive; FEN1 inh: -17.5%; TDP1 inh: -4.9%; POLB inh: 8.91µM*; POLI inh: 17.8µM*; Pol eta inh-1: 10µM*; Pol kappa inh-2: 53.2*; Pol eta inh-2: 47.8*

Results for CC(=O)c1ccc(S(=O)(=O)Nc2ccc(C(=O)NCC(c3ccco3)N3CCCC3)cc2)cc1 (stereo not given) ?
Pol eta inh-1: 20µM*; Pol kappa inh-2: inconclusive; Pol eta inh-2: inconclusive

What do the screens show for `COc1ccc(C2(SCC(N)C(=O)O)c3ccccc3-c3ccccc32)cc1` (stereo not given)?
Pol kappa inh-1: -17.7%; FEN1 inh: 9.4%; POLI inh: inconclusive; Pol eta inh-1: inconclusive

Results for O=S(=O)(c1c(F)cccc1F)N1CCN(S(=O)(=O)c2c(F)cccc2F)CC1 ?
TDP1 inh: -0.4%

What do the screens show for `CCOCCCNC(=O)c1c[nH]c2ccc(S(=O)(=O)Nc3cccc(Cl)c3C)cc2c1=O`?
Pol kappa inh-1: inconclusive; FEN1 inh: -16.0%; TDP1 inh: inconclusive; POLB inh: 28.2µM*; POLI inh: inconclusive; Pol eta inh-1: 31.6µM*; Pol kappa inh-2: 21.2*; Pol eta inh-2: 84.9*

How did COC(=O)c1ccccc1NC(=O)CSc1nc(N)cc(=O)[nH]1 do in these assays?
Pol kappa inh-1: 50.1µM*; FEN1 inh: -4.9%; POLB inh: 17.8µM*; POLI inh: inconclusive; Pol eta inh-1: 17.8µM*; Pol eta inh-2: 67.5*

Results for COc1ccc2c(CC(=O)Nc3ccc(OC)nc3)coc2c1 ?
Pol kappa inh-1: -21.5%; FEN1 inh: -2.3%; TDP1 inh: 3.6%; POLB inh: -23.8%; POLI inh: 116.2%; Pol eta inh-1: 7.7%

What do the screens show for `O=C(Nc1cccnc1Cl)c1ccc(=O)oc1`?
Pol kappa inh-1: 44.7µM*; FEN1 inh: 20µM*; POLB inh: 12.6µM*; POLI inh: 22.4µM*; Pol eta inh-1: 20µM*; Pol eta inh-2: inconclusive

Results for COC/C=C/C1=CC2=CC(=O)C(C)(OC(=O)c3cnc4ccccc4n3)C(=O)C2=CN1CC1CC1 (stereo not given) ?
Pol kappa inh-1: inconclusive; FEN1 inh: -14.8%; TDP1 inh: 12.8%[12.3 µM]; POLI inh: inconclusive; Pol eta inh-1: inconclusive

How did O=C(NC(Cc1ccccc1)C(=O)O)/C(=C/c1ccc([N+](=O)[O-])cc1)NC(=O)c1ccc(Br)o1 (stereo not given) do in these assays?
Pol kappa inh-1: -0.5%; FEN1 inh: -6.9%; TDP1 inh: 9.1%; POLB inh: 1.7%; POLI inh: 57.3%; Pol eta inh-1: -14.3%
